Rows were chosen to be rich in hits. Some 2.4% of all compounds tested hit in one or more screens of this group.
TMEM16A inh: mouse TMEM16A channel inhibition, primary screen. Q8BHY3. AID 588511. HEK293 TMEM16A/YFP iodide influx fluorescence, ionomycin. normalized B-score (activity score, 25-100; higher = stronger inhibition) at 10 µM. hit rate 1.2% among 310,000;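 active means ratio plate-corrected score three or more library SD toward inhibition, starting fluorescence score within five deviations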;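 further: score derived from kinetic fluorescence span divided by baseline fluorescence per well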
Target sequence (Q8BHY3 whole entry, looked up): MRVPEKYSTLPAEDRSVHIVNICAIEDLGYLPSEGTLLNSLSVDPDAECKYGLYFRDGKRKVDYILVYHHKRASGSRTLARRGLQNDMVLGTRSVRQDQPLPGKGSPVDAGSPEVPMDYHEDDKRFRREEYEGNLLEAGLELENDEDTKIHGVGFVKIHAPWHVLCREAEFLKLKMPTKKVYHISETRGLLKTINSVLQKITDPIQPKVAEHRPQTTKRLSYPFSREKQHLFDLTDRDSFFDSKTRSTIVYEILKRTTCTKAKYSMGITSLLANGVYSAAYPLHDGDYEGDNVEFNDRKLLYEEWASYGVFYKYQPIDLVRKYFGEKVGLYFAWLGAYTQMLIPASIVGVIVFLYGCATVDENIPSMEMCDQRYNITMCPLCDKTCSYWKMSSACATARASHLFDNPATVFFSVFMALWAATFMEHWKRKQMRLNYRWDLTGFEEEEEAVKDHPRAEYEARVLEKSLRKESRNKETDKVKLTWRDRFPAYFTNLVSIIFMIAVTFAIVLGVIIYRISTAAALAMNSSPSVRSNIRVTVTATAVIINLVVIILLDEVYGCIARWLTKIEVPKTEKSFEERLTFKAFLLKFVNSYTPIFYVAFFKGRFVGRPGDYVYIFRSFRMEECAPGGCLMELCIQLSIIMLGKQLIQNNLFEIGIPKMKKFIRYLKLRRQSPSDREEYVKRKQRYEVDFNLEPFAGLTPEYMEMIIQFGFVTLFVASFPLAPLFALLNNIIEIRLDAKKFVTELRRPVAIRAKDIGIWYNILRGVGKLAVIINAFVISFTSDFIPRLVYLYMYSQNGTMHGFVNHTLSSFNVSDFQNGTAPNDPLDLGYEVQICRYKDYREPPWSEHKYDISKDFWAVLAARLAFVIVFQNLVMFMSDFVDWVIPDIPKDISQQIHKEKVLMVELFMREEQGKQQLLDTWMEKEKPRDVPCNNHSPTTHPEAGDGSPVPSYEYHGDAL
CHT allo act: allosteric activators of human choline transporter CHT; Q9GZV3; CHT-expressing cells, membrane potential dye, choline EC20; hits give high values; LV-AA mutant CHT in HEK293 cells; B-score at 10 µM; hit rate 0.49% among 310,000; AID 488977;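 active means initial fluorescence not abnormally high and integrated response B-score, plate-corrected, over 3 SD above library mean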
CHT inh: inhibitors of human choline transporter CHT. Q9GZV3. CHT-expressing cells, membrane potential dye, choline response; hits give low values. B-score at 10 µM. hit rate 0.86% among 310,000. AID 488975;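 active means B-score over 3 SD under the library average, and starting fluorescence ratio not unusually high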;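 further: choline stimulus applied at its EC90 after an EC20 pre-addition; B-score computed on integrated fluorescence ratio after choline addition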
TMEM16A act: activators or potentiators of mouse TMEM16A chloride channel | hit rate 0.3% among 340,000 | B-score at 10 µM | HEK293 TMEM16A/YFP-H148Q/I152L, iodide quench fluorescence; hits give low values | Q8BHY3;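 active means fluorescence-ratio B-score plate-corrected deviation score at least 3 library SD below zero, with starting fluorescence score within 5 deviations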;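 further: channel opened by trigger with iodide after compound preincubation; score built on the fluorescence ratio of max minus min over baseline; more negative score means more quench and so TMEM16A activation or potentiation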
TMEM16A reconf: TMEM16A (mouse) chloride channel inhibition, re-confirmation | shares compounds with TMEM16A inh | hit rate 39% among 2,300 | inhibition, % at 10 µM | HEK293 TMEM16A/YFP-H148Q, iodide quench fluorescence; ionomycin added to raise cell calcium;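 active means mean duplicate percent inhibition, scaled so buffer wells are 0 and the reference blocker 100, over three buffer SD above buffer mean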
HEK293 Ca mobil: counter-screen for TMEM16A inhibitors: effect on calcium mobilization; shares compounds with TMEM16A inh; TMEM16A/YFP HEK293, Fluo4 calcium mobilization; calcium response (% of ionomycin), % at 10 µM; hit rate 2% among 2,300; AID 652231;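 active means duplicate-averaged calcium signal over 20% of the ionomycin maximum, relative to buffer baseline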;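 further: each well's signal is peak minus trough fluorescence divided by its pre-addition baseline; 0% = buffer wells and 100% = ionomycin wells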
Parental YFP cnt: counter-screen for TMEM16A inhibitors: effect in parental YFP-HEK293 cells; 2,300 tested, under 10 active; AID 652233; YFP ratio F(max-min)/F0 at 10 µM; iodide YFP quench, ionomycin; shares compounds with TMEM16A inh;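 active means yellow fluorescent protein signal ratio exceeding the buffer control mean by over 5 SD of those controls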;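 further: ratio is mean of duplicate wells from kinetic YFP trace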
ClC-1 rat inh: rat ClC-1 inhibition, TMEM16A specificity screen; shares compounds with TMEM16A inh; CHO ClC-1-YFP, iodide influx fluorescence quench; iodide control reads 0, buffer control 100; ratio percent, % at 10 µM; 2,300 tested, under 10 active;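 active means duplicate-mean ratio percent above the mean of iodide-only control wells, which defines zero, plus 5 of their SD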;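 further: higher percent means stronger block of ClC-1 iodide influx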
Starred values were filed as active, the others as inactive; i = inactive; . = no result shown.

SMILES | TMEM16A inh | CHT allo act | CHT inh | TMEM16A act | TMEM16A reconf | HEK293 Ca mobil | Parental YFP cnt | ClC-1 rat inh
O=C(Nc1ccsc1C(=O)O)c1cccc(Oc2ccccc2)c1 | 100* | i | i | i | 52%* | i | -1 | -8
COc1ccc(/C=N/NC(=O)c2cccnc2)cc1COc1ccc([N+](=O)[O-])c(C)c1 | 25* | i | i | i | 22%* | i | -1 | -16
CCCC[n+]1c(-c2ccc(Cl)cc2Cl)csc1Nc1ccccc1 | i | i | i | i | . | . | . | .
C/C=C/C=C/C(=O)N1CC2(CC(c3cccc(NC(=O)CCCCC)c3)=NO2)C[C@H]1C(N)=O (some centres not stated) | i | i | i | i | . | . | . | .
COc1ccc(-c2cn(Cc3ccc(C(=O)c4ccccc4)cc3)nn2)cc1 | 25* | i | i | . | 27%* | i | -0.86 | -16
CCCCOC(=O)C1=C(C)NC(=O)NC1c1ccccc1 (configuration not stated) | i | i | i | i | . | . | . | .
CCOC(=O)C(CC)Sc1nnc2cc(C)c3ccccc3n12 (configuration not stated) | i | i | i | i | . | . | . | .
CCCS(=O)(=O)N1CCC(C(=O)NCCCOC)CC1 | 100* | i | i | i | i | i | -0.92 | -2
Cc1ccc(C)c(S(=O)(=O)N2CCN(C(=O)Cc3ccsc3)CC2)c1 | i | i | i | i | . | . | . | .
O=C(NCc1ccc(Cl)cc1)c1ccccc1Oc1ccccc1 | 100* | i | i | i | i | i | -0.97 | -2
C/C(=N\NC(=O)c1c(Cl)c(C)nn1C)c1ccc(NC(=O)COc2ccc(Cl)cc2C)cc1 | i | i | i | i | . | . | . | .
COc1cc(NS(=O)(=O)c2ccc(C)cc2C)cc(OC)c1OC | 100* | i | i | i | 28%* | i | -0.99 | -12
Cc1ccc(OCCSc2nnc(C)c(=O)n2N)cc1 | i | i | i | i | . | . | . | .
Cc1ccccc1OCC(=O)OC(C)CN1CCN(C)CC1 (configuration not stated) | i | i | i | i | . | . | . | .
NS(=O)(=O)c1ccc(CCNC(=O)CCC2COc3ccccc3O2)cc1 (configuration not stated) | i | i | i | i | . | . | . | .
CCOC(=O)Cc1csc(SCC(=O)Nc2cccc(Cl)c2)n1 | 100* | i | i | i | 26%* | i | -0.92 | -17
O=C(c1ccco1)N1CCCC(c2nc(-c3ccc(S(=O)(=O)NCc4ccccc4)cc3)no2)C1 (configuration not stated) | 25* | i | i | i | 44%* | i | -1 | -16
CCCC1=NCCn2cccc21 | i | i | i | i | . | . | . | .
COc1ccc(NS(=O)(=O)c2ccc3c(c2)Cc2ccccc2-3)cn1 | 25* | i | i | i | i | i | -1.5 | -3
COc1cc(S(=O)(=O)N2CCC(O)(c3cccc(C(F)(F)F)c3)CC2)ccc1-n1cnnn1 | i | i | i | i | . | . | . | .
O=C(c1ccccc1)c1ccc(OCC(O)CN2CCN(Cc3ccccc3)CC2)cc1 (configuration not stated) | 100* | i | i | i | i | i | -1.1 | -10
CC(=O)N=c1c(C#N)cc2c(=O)n3ccccc3nc2n1CCCOC(C)C | i | i | i | i | . | . | . | .
CCOC(=O)C1CCN(C(=O)COc2ccc(Br)cc2Br)CC1 | i | i | i | i | . | . | . | .
Cc1ccc(S(=O)(=O)N2CCOCC2)cc1C(=O)N1CCN(S(=O)(=O)c2cccc(F)c2)CC1 | . | . | . | i | . | . | . | .
Oc1ccc(NCc2cccc(OCc3ccccc3)c2)cc1 | 25* | i | i | i | i | 26%* | -1 | -1
SMILES | TMEM16A inh | CHT allo act | CHT inh | TMEM16A act | TMEM16A reconf | HEK293 Ca mobil | Parental YFP cnt | ClC-1 rat inh
COc1cc2c(cc1NC(=O)CCCCCN1C(=O)CCC1=O)oc1ccccc12 | 25* | i | i | i | i | i | -1.2 | -8
COc1ccc(CCNc2ncnc3sccc23)cc1OC | 100* | i | i | -7.8* | 24%* | i | -0.78 | -29
O=C(CCc1ccccc1)Nc1ccccc1F | 100* | i | i | i | i | i | -1 | -4
N#CCc1ccc(NS(=O)(=O)c2ccc(C3CCCCC3)cc2)cc1 | 25* | i | i | i | 34%* | i | -0.91 | -10
CCOc1ccc(NS(=O)(=O)c2ccc(NC(=S)NC(=O)CC(C)C)cc2)cc1 | 100* | i | i | i | 38%* | i | -0.94 | -12
O=S(=O)(N1CCCCC1)N1CCN(c2ccccc2F)CC1 | i | i | i | i | . | . | . | .
Clc1ncnc2c1oc1ccccc12 | i | i | i | i | . | . | . | .
Cn1c(=O)n(CCc2ccccc2)c(=O)c2c1nc1n2CCCN1CCc1ccccc1 | i | i | i | i | . | . | . | .
COc1cc2ncnc(Nc3ccc4c(c3)OCO4)c2cc1OC | i | i | i | i | i | i | -0.89 | -4
COC(=O)C1=C(C)N(CCCC(=O)O)C(=O)NC1c1ccc(-c2ccccc2)cc1 (configuration not stated) | 100* | i | i | i | i | i | -1.3 | -1
CSc1ccccc1OCc1cc(C(=O)N2CCSCC2)no1 | i | i | i | i | . | . | . | .
COc1cc(SC)ccc1C(=O)OCC(=O)NC1CCCCC1 | i | i | i | i | . | . | . | .
CCOC(=O)c1[nH]c(C)c(C(=O)Nc2ccc3c(c2)OCCO3)c1C | 25* | i | i | i | i | i | -0.98 | -2
CCCN(CCC)CCN1C(=O)C2C(C(=O)Nc3cccc(SC)c3)C3C=CC2(O3)C1C(=O)NC1CCCCC1 (configuration not stated) | 100* | i | i | i | i | i | -1.1 | -1
COc1ccc(-c2sc(Nc3ccccc3)n[n+]2-c2ccccc2)cc1Br | i | i | i | i | . | . | . | .
CCc1ccc(C(O)(CC)C(CN2CCOCC2)c2ccccc2)cc1 (configuration not stated) | i | i | i | i | . | . | . | .
O=C1C(SCCO)=C(SCCO)C(=O)c2ccccc21 | 100* | i | i | i | 40%* | i | -0.91 | -34

Source: PubChem BioAssay
